# Source: PubChem BioAssay
# Sm TGR block: blocks Schistosoma mansoni thioredoxin glutathione reductase; Q962Y6; 360,000 tested, 3% active; purified TGR, DTNB reduction, TNB absorbance 405 nm; Potency, µM (titrated, usually from 114 µM), usual class: inhibitors; also: nearly all actives have a fitted effect of over 60% in size
#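 First, TGR (20 nM dispensed) and NADPH were mixed with compound. Second, a 15 min room-temperature incubation followed. Third, further NADPH and then DTNB were added to start the reaction. Finally, TNB absorbance was monitored kinetically.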
# Pf growth 96h: inhibits malaria parasite growth, 96 h | Potency, µM (titrated, usually from 28.7 µM), actives largely listed as inhibitors | AID 504834 | P. falciparum luciferase reporter growth, 96 h | 320,000 tested, 6.9% active
#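 Two parasite generations (96 h, 37 C, 5% CO2) of compound exposure in infected erythrocytes (0.05% parasitemia, 2% hematocrit). Luciferase-reporter P. falciparum; decreased luminescence indicates inhibited growth, aimed at apicoplast-acting delayed death.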
# Pf growth 48h: P. falciparum growth inhibition at 48 hours (one generation) | 310,000 tested, 5.9% active | P. falciparum luciferase growth in erythrocytes, 48 h | Potency, µM (top dose mostly 28.7 µM), actives largely listed as inhibitors
#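 Here the parasites carry a stable luciferase gene and grow inside erythrocytes in Albumax-based RPMI medium with compound for one erythrocytic cycle. Activity is scored as loss of luminescent signal.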
# NS1 inh: blocks influenza NS1 protein function. 270,000 tested, 0.4% active. Potency, µM (doses to about 46.1 µM). AID 2326; calls by dose curve; also: actives are rising curves; nearly all actives have a fitted effect of over 50% in size
#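 In this qHTS, NS1 from influenza A is expressed in budding yeast, where it slows growth. Cells are switched from glucose to 2% galactose medium (pH 6.0, -URA), treated with compound, and growth recovery is read at OD600.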
# Shiga toxin inh: Shiga toxin inhibition. Vero cells, Shiga toxin protein synthesis inhibition reporter. inhibition, % at 38.7 µM. 290,000 tested, 9.2% active. AID 2315; in the data active = inhibition mostly above about 28%, no sharp cut-off; inactive = mostly below about 43%
# CHX counter: counter-screen hit for Shiga toxin inhibitors, cycloheximide; cell reporter, cycloheximide protein synthesis inhibition counterscreen; max response, %; 300,000 tested, 12% active; AID 2314; in the data active = max response mostly above about 13%, no sharp cut-off; inactive = mostly below about 14%; also: read at 38.3 µM for the half of the compounds with a filed dose
# Hits are given with their value; i = inactive; ? = inconclusive; nt = no result given. In the library only some 21% were active in any assay of this set; here they are far more common. Unless noted, calls follow the shape of the dose curve; as a rule, active = well fitted curve in the direction sought with a large enough effect; inconclusive = small, poorly fitted or top-dose-only effect, or another doubt; inactive = no such curve, though single readings can be large; an effect the other way counts as inactive or inconclusive.
SMILES,Sm TGR block,Pf growth 96h,Pf growth 48h,NS1 inh,Shiga toxin inh,CHX counter
O=C1OC(N2C(=O)CC[C@H]2C(=O)Nc2ccc(Br)cc2F)c2ccccc21 (stereo partly specified),i,i,i,i,i,i
O=C(NN1C(=O)C2C3C=CC(C3)C2C1=O)c1ccccc1 (stereo unspecified),nt,i,i,i,i,i
Cc1cc(C)c(NC(=O)Cn2nnc(C(=O)Nc3ccc(F)cc3F)c2N)c(C)c1,i,2.6µM,i,i,i,i
Cc1ccc(CSCC(=O)Nc2cc(S(=O)(=O)N3CCOCC3)ccc2OC(C)C)cc1,i,6.6µM,10µM,nt,nt,nt
COc1ccc(C(=O)Nc2ccccc2C(=O)Nc2ccncc2)cc1,i,i,10µM,i,i,25
Cc1nc2ccc(NC(=O)c3ccc(=O)[nH]c3)cc2s1,i,i,?,i,i,i
O=C(O)C1C2C=CC(O2)C1C(=O)Nc1cccc(C(F)(F)F)c1 (stereo unspecified),100µM,10.4µM,i,i,i,i
COc1ccc(N=Cc2c(O)ccc3ccccc23)cc1,?,i,i,i,i,i
CN1c2ccccc2C(C)(C)[C@]12C=Cc1cc(O)ccc1O2,i,nt,?,i,i,38.0
O=C1N[C@@H]2[C@H](CCCCC(=O)Oc3ccc([N+](=O)[O-])cc3)SC[C@H]2N1,nt,nt,nt,nt,i,i
O=C(Cn1ncc2c3ccccc3n(Cc3ccccc3F)c2c1=O)NCC1CCCO1 (stereo unspecified),i,i,i,i,i,i
Cc1nn(C)c(C(=O)N/N=C/c2ccncc2)c1Cl,i,i,i,i,i,i
CCOC(=O)C1=C(CN2CCN(C(=O)c3ccco3)CC2)NC(=O)NC1c1ccc(F)cc1 (stereo unspecified),i,i,10µM,i,i,i
CCN(CC)c1ccc(S(=O)(=O)N2CCOCC2)cc1NC(=O)COC(=O)c1ccco1,i,i,?,nt,nt,nt
O=[N+]([O-])c1cc(Br)cc(C=Nc2ccc3c(c2)OCO3)c1O,18µM,i,i,i,i,i
Cc1cc(C)n(CC(O)COc2ccccc2C(=O)Nc2ccccc2)n1 (stereo unspecified),i,?,1.85µM,i,i,i
O=c1c2ccccc2nnn1CSc1nnnn1-c1ccc(O)cc1,?,i,i,nt,67.3,32.4
CCN(CC)CCCNC(=O)Cn1nc([N+](=O)[O-])c(Cl)c1C,i,i,?,i,i,i
COc1cc(CNCCO)cc(Cl)c1OCc1ccc(Cl)cc1Cl,i,i,10.4µM,i,i,i
COc1ccc(CCN2C(=O)N[C@@H](CCC(=O)O)C2=O)cc1,i,i,i,i,i,i
CC(C)c1nc2oc3c(NCC4CCCO4)ncnc3c2c2c1CCC2 (stereo unspecified),i,2.9µM,1.9µM,i,i,i
Cc1ccc(CN2CC[C@H]3C=CCc4cccc(c43)C2)cc1,i,?,5.2µM,nt,nt,nt
O=C(Nc1ccccc1Oc1cccnc1)C1CCCN(C/C=C/c2ccccc2)C1 (stereo unspecified),i,?,5.2µM,i,i,i
COC(=O)c1cc2c(cc1NC(=O)c1cnn(-c3ccc(C)cc3)c1-n1cccc1)OCO2,i,nt,nt,nt,nt,nt
CN1CCN(c2cc(N3CCN(C(=O)c4ccco4)CC3)c3c4c(onc24)-c2ccccc2C3=O)CC1,10µM,i,?,i,i,i
SMILES,Sm TGR block,Pf growth 96h,Pf growth 48h,NS1 inh,Shiga toxin inh,CHX counter
O=C(O)[C@H]1[C@H](C(=O)O)[C@H](C(=O)O)C[C@@H]1C(=O)O,nt,nt,nt,i,nt,nt
O=C(Cn1nnc(-c2cccs2)n1)OC1CCCCC1,i,?,i,i,i,18.1
O=C(CCN1C(=O)C2C3C=CC(C3)C2C1=O)Nc1nccs1 (stereo unspecified),i,?,i,i,i,i
CCOC(=O)c1c(C)sc(-c2c(-c3ccccc3)[nH]c3[nH]c(=O)[nH]c(=O)c23)c1O,i,nt,nt,nt,nt,nt
COc1ccccc1-c1nc2ccccc2nc1-c1ccccc1,i,i,?,i,i,i
COc1cc(C(=O)Nc2ccc(C(C)=O)cc2)c(Br)c(OC)c1OC,i,i,i,i,70,42
CCN(CC)S(=O)(=O)c1ccc(Nc2ccc(-c3ccc4c(c3)OCCO4)nn2)cc1,i,?,i,i,i,i
CC(=NCCc1ccccc1)c1c(O)n(C)c(=O)n(C)c1=O,i,i,i,i,i,i
CCOc1cc(/C=N/NC(=O)c2cc(C)n(-c3ccc(F)cc3)c2C)ccc1O,56.2µM,i,i,i,87.3,22.4
CCOC(=O)CSc1nnc(-c2ccco2)n1-c1ccccc1,22µM,i,i,i,i,i
CCOc1ccc(-c2nnc(NC(=O)CCCOc3cccc(C)c3)o2)cc1,i,?,i,i,70.4,25.7
O=C(/C=C/c1cccc(Cl)c1)c1nc2ccccc2[nH]1,i,i,?,i,i,14
CC(C)CC(=O)Nc1cc2nn(-c3ccccc3)nc2cc1Cl,i,i,nt,i,115,74
CCOc1cc(/C=N/NC(=O)c2cccs2)cc([N+](=O)[O-])c1O,i,i,i,i,49,45
NC(Cc1c[nH]c2ccccc12)C(=O)NCc1ccco1 (stereo unspecified),i,i,i,i,i,i
COc1cccc(C(=O)COC(=O)c2ccc(NC(C)=O)cc2)c1,i,i,i,i,i,16
Cc1ccccc1NC(=O)c1c(C)nc(SCC(=O)OCc2ccccc2)c(C#N)c1-c1ccc(F)cc1,i,?,13µM,i,i,i
Cc1cc(O)ccc1Cl,nt,i,i,nt,nt,nt
CC(C(=O)Nc1ccc2c(c1)OCO2)c1ccc([N+](=O)[O-])cc1 (stereo unspecified),i,?,2.3µM,i,i,i
CCCC(=O)NC(c1ccc(C(C)C)cc1)c1ccc2cccnc2c1O (stereo unspecified),i,15µM,1.5µM,i,i,i
Cc1ccc(CNS(=O)(=O)c2cc(F)ccc2CN2C(=O)c3cccnc3C2=O)o1,25µM,?,i,i,i,i
CCOC(=O)C1CCN(c2nc3ccccc3nc2C(C#N)C(=O)OC(C)C)CC1 (stereo unspecified),i,i,?,i,i,i
Cc1nc(NC(=O)c2ccc(Cl)cc2)sc1Cc1ccc2c(c1)OCO2,i,?,?,i,i,i
COc1cc(CN(C)c2ncnc3sccc23)ccc1OC(F)F,i,13.1µM,?,i,i,i
CN(C)CCN(CC1CCCN(Cc2ccccc2F)C1)C(=O)c1ccc(F)cc1 (stereo unspecified),i,i,?,i,i,i
SMILES,Sm TGR block,Pf growth 96h,Pf growth 48h,NS1 inh,Shiga toxin inh,CHX counter
CCOC(=O)c1ccccc1NC(=O)Cn1cnc2c(oc3ccccc32)c1=O,i,i,i,i,56,30
CCC(Cc1ccccc1)NC(=O)CN1C(=O)COc2ccc(S(=O)(=O)N3CCCCCC3)cc21 (stereo unspecified),i,nt,nt,nt,nt,nt
CCCCN(CCCC)C(=O)C[n+]1cccc(/C=N/O)c1,i,i,?,nt,i,i
O=C(CN1C(=O)NC2(CCCC2)C1=O)Nc1ccc(F)c(Cl)c1,i,i,i,i,i,i
COc1ccc(OC)c(NC(=O)c2cc3c(=O)oc4ccccc4c3s2)c1,i,nt,nt,nt,nt,nt
O=[N+]([O-])c1cccc(S(=O)(=O)N2CCCCC2)c1,i,?,i,i,i,i
CC1CCCC(C)N1C(=O)CSc1nnc(C2CCCCC2)o1 (stereo unspecified),i,nt,i,i,92.5,46.0
